This passage reports outcome, max response and Potency results from PubChem BioAssay (NCATS).

“And” between values parts separate entries of the source, which are not always exact repeats. Equal entries are not always repeated. Records with an inconclusive call do not appear. Values without a mark were called inactive. The source made the active and inactive calls. Calls come from the whole dose curve; as a rule, active = well fitted inhibition curve with a large enough effect; inconclusive = small, poorly fitted or top-dose-only effect; inactive = flat fitted curve, though single readings scatter.

The subject of one assay is CRL-7250. Description: Cytotoxic Profiling of Annotated Libraries Using Quantitative High-Throughput Screening (AID 1296008). Note: potency is the fitted concentration of half-maximal effect. Conditions: Five cell lines viability, CellTiter-Glo ATP luminescence, 48-72 h; max response: stronger effect = lower value. In short, it runs like this: (§1)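 Cytotoxicity was measured as CellTiter-Glo ATP luminescence, read after 10 min at room temperature. Compound treatment of the cells lasted 48 or 72 hr at 37 degrees Celsius in a qHTS format.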
(ATP-based viability assays read luminescence as a measure of living cells.)

The subject of assay [1] is HaCat. The assay is described as above. Conditions: Five cell lines viability, CellTiter-Glo ATP luminescence, 48-72 h; max response: stronger effect = lower value. Put shortly:
as §1

For the next assay, the system named is KB-3-1. Described as above. Particulars: Five cell lines viability, CellTiter-Glo ATP luminescence, 48-72 h; max response: stronger effect = lower value. Put shortly:
as §1

The next assay deals with NIH3T3. Described as above. Conditions: Five cell lines viability, CellTiter-Glo ATP luminescence, 48-72 h; max response: stronger effect = lower value. In short, it runs like this:
as §1

Assay [2] deals with HACAT. Put plainly: qHTS assay to identify novel small-molecules to repurpose for Merkel cell carcinoma treatment (AID 1296009). Conditions: MCC and control cell lines, CellTiter-Glo viability, 72 h. Put shortly:
(§2)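 Cell viability, measured as CellTiter-Glo luminescence, was normalized between DMSO and no-cell wells. The cells had been exposed to 8- or 11-point compound dilutions for 72 hr at 37 degree celsius.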
In general terms: qHTS replaces the single test concentration by a dilution series.

The subject of a further assay is MCC-13. Described as above. Particulars: MCC and control cell lines, CellTiter-Glo viability, 72 h; series mostly up to 46 µM. Put shortly:
as §2

The next assay relates to MCC-26. Described as above. Conditions: MCC and control cell lines, CellTiter-Glo viability, 72 h; series mostly up to 46 µM. Put shortly: as §2
The next assay has as its system HEK293T. The description is as above. Conditions: MCC and control cell lines, CellTiter-Glo viability, 72 h; at 44.8 µM (top of the series) unless noted. In short, it runs like this:
as §2

[3] abbreviates: at 44.8 µM (top of the series) unless noted.
% is set by controls: 0 for no effect and ±100 for the full control effect.
Note: nearly all actives have a fitted effect of over 60% in size.

On to `O=C(O)CCC=CCC[C@@H]1[C@H](N2CCCCC2)[C@@H](O)C[C@@H]1OCc1ccc(-c2ccccc2)cc1`, for which the compound was called inactive in the assay on CRL-7250, in the assay on HaCat [1], in the assay on KB-3-1 and with HACAT [2] (setting [3]). The max response in the assay with NIH3T3 is 3.59%. Further, the Potency result with MCC-13 and in the assay with MCC-26 was “inactive” throughout.
Take `CN[C@@H](C)[C@H]1[C@H](O)C[C@@]2(C)[C@@H]3CC[C@H]4C(C)(C)[C@@H](NC)CC[C@@]45C[C@@]35CC[C@]12C`: the max response in the assay with CRL-7250 was -4.48% and 3.02%; in the assay on HaCat [1], -3.67%; in the assay with KB-3-1, 4.02%. Also, the compound was called inactive with HaCat [1], in the assay on KB-3-1 and in the assay on NIH3T3. For the same compound, the outcome in the assay on HACAT [2] (setting [3]) was “inactive [at 9.27 µM]”. The Potency entry with MCC-13 and in the assay with MCC-26 was “inactive” throughout.
As for `COc1cc2ncn(-c3cc(OCc4ccccc4S(C)(=O)=O)c(C#N)s3)c2cc1OC`, the max response in the assay with CRL-7250 is 0.002%; in the assay on KB-3-1, -2.12%; in the assay on NIH3T3 it was -0.819%. Also, the compound was called inactive with HaCat [1] and in the assay on HACAT [2] (setting [3]). Also, the Potency entry in the assay with MCC-13 and with MCC-26 was “inactive” each time.
Regarding `CN(C)CCOc1cc(-c2cn[nH]c2)ccc1NC(=O)C1COc2ccccc2O1` (stereo unspecified), the outcome in the assay on CRL-7250, with HaCat [1] and in the assay with HACAT [2] (setting [3]) was inactive. For the same compound, the max response is -7.59% and -3.43% with KB-3-1; -6.62% in the assay on NIH3T3. Also, the Potency result in the assay on MCC-26 is “inactive”.
As to `CN1C(=O)C(Cc2c[nH]c3ccccc23)NC1=S` (stereo unspecified), the max response is 3.65% and -1.79% with CRL-7250; 2.81% with KB-3-1; -1.6% and -5.02% with NIH3T3. Also, the result with HaCat [1], in the assay on KB-3-1, in the assay on HACAT [2] (at 17.4 µM (top of the series)), with HACAT [2] (at 44.8 µM (top of the series)) and in the assay on HEK293T was inactive. Moreover, the Potency result with MCC-13 and in the assay on MCC-26 was “inactive” in each case.
As for `O=C(NCCCCN1CCOCC1)c1cc2ccccc2o1`, the max response in the assay with CRL-7250 is -1.43%; in the assay with NIH3T3 it was 3.06%. For the same compound, the compound was called inactive in the assay on HaCat [1], in the assay with KB-3-1 and with HACAT [2] (setting [3]). The Potency result in the assay on MCC-13 and in the assay with MCC-26 was “inactive” throughout.
`COC1CCC(C(=O)c2ccc3nc4c(cc3c2)CCCO4)CC1` (stereo unspecified): the result in the assay on CRL-7250, in the assay with HaCat [1] and with HACAT [2] (setting [3]) was inactive. Also, the max response is -15.4% in the assay with KB-3-1 and -7.67% in the assay on NIH3T3. Moreover, the Potency result with MCC-13 and with MCC-26 was “inactive” in each case.
Turning to `C[C@@H](NC(=O)c1ncnc(N)c1Cl)c1ncc(C(=O)Nc2cc(C(F)(F)F)c(Cl)cn2)s1`, the max response is -9.83% in the assay with CRL-7250; -5.83% and 1.58% in the assay on NIH3T3. Besides, the compound was classed as inactive in the assay on HaCat [1], in the assay with KB-3-1 and in the assay with HACAT [2] (setting [3]). The Potency result in the assay with MCC-13 and in the assay on MCC-26 was “inactive” in each case.
As for `COc1ccc2c(c1)c(C1=C(c3c[nH]c4ccccc34)C(=O)NC1=O)cn2CCCN(C)C`, the compound was classed as inactive in the assay on CRL-7250, in the assay on HaCat [1] and in the assay on HACAT [2] (setting [3]). Moreover, the values for the max response in the assay with KB-3-1 and in the assay on NIH3T3 were -14.8% and 4.3%, respectively. Moreover, the Potency entry with MCC-13 and in the assay with MCC-26 was “inactive” throughout.
On to `CN(C)c1ccccc1CN1CCCN(Cc2ccccc2N(C)C)C1c1ccncc1`, for which the outcome in the assay with CRL-7250, in the assay with HaCat [1], in the assay with KB-3-1 and with HACAT [2] (setting [3]) was inactive. Also, the max response in the assay on NIH3T3 is -1.17%. Also, the Potency result in the assay with MCC-13 and in the assay on MCC-26 was “inactive” each time.
As for `CCCCCCOC(=O)N=C(N)c1ccc(NCc2nc3cc(C(=O)N(CCC(=O)OCC)c4ccccn4)ccc3n2C)cc1`, the results for the max response in the assay on CRL-7250, with KB-3-1 and in the assay on NIH3T3 were -14.3%, 5.67% and 3.96%, respectively. Besides, the compound was classed as inactive in the assay with HaCat [1] and with HACAT [2] (setting [3]). For the same compound, the Potency entry in the assay on MCC-13 and with MCC-26 was “inactive” in each case.
On to `Nc1[nH]nc2nnc(-c3c(-c4ccccc4)nn4ccccc34)cc12`, for which the compound was classed as inactive in the assay on CRL-7250, in the assay with HaCat [1], in the assay on KB-3-1, in the assay with NIH3T3 and in the assay on HACAT [2] (setting [3]). For the same compound, the Potency result in the assay on MCC-13 and with MCC-26 was “inactive” in each case.
With `CCOC(=O)[C@@H](N)CCC(=O)N[C@@H](CSCc1ccccc1)C(=O)N[C@@H](C(=O)OCC)c1ccccc1`, the call in the assay on CRL-7250, with HaCat [1] and with HACAT [2] (setting [3]) was inactive. Moreover, the max response is -0.167% in the assay on KB-3-1 and 1.31% with NIH3T3. For the same compound, the Potency entry in the assay on MCC-13 and in the assay with MCC-26 was “inactive” in each case.
With `O=[N+]([O-])c1ccc(Nc2ccccc2-c2ccccc2)c2nonc12`, the max response in the assay on CRL-7250 was -7.85%; in the assay with KB-3-1, -18.3%; in the assay on NIH3T3, -25.2%. Moreover, the compound was classed as inactive in the assay with HaCat [1] and in the assay with HACAT [2] (setting [3]). Further, the Potency result in the assay with MCC-13 and with MCC-26 was “inactive” in each case.
Turning to `CCN1CCC(n2cc(CNc3cc(Cl)c4ncc(C#N)c(Nc5ccc(F)c(Cl)c5)c4c3)nn2)CC1`, the max response in the assay with CRL-7250 was -1.92% and -4.77%; in the assay with HaCat [1], -29.2% and -4.6%; with NIH3T3, 2.53%. In the assay with KB-3-1, the Potency was 18.4 µM (active). In the assay with NIH3T3, the call was inactive. The Potency entry in the assay on MCC-13 and in the assay with MCC-26 was “inactive” in each case.
`Cc1ccc(S(=O)(=O)OCC(=O)Nc2ccc(C(=O)O)c(O)c2)cc1`: the max response in the assay with CRL-7250 was -2.75%; in the assay on NIH3T3, -0.735%. Moreover, the result with HaCat [1], with KB-3-1 and with HACAT [2] (setting [3]) was inactive. The Potency result in the assay with MCC-13 and in the assay with MCC-26 was “inactive” in each case.
For the compound `CC=C1C2C=C(C)CC1(N)c1ccc(=O)[nH]c1C2` (stereo unspecified), the max response in the assay on CRL-7250 was 3.51%; in the assay on KB-3-1 it was 3.2%; in the assay with NIH3T3 it was -12.9%. Moreover, the call in the assay with HaCat [1] and in the assay with HACAT [2] (setting [3]) was inactive. Besides, the Potency result in the assay on MCC-13 and with MCC-26 was “inactive” throughout.
In the case of `COc1cc2ncnc(Nc3cc(Br)c(O)c(Br)c3)c2cc1OC`, the max response in the assay on CRL-7250 is -9.02% and 1.18%; in the assay on HaCat [1] it was -28.8%; in the assay with NIH3T3, -4.77%. The result in the assay on KB-3-1, with NIH3T3 and in the assay on HEK293T was inactive. Further, the Potency entry in the assay on MCC-13 and in the assay on MCC-26 was “inactive” throughout.
